# Assays:
# Test in all cases: DAPPL (digital affinity profiling via proximity ligation, sequencing); 10 mM Tris-HCl pH 7.5, 50 mM NaCl, 1 mM DTT, 4% glycerol, room temperature, 30 min; GST-TFs on glutathione beads, 16-mer random dsDNA library, 0.1% formaldehyde crosslink after washing; high values mean tight binding
# FLI1 = molecular target: T1, FLI1 (Homo sapiens, UniProt Q01543 1-452); conditions: protein: recombinant; tags: N-terminal GST; dsDNA, one strand shown
# T1 sequence: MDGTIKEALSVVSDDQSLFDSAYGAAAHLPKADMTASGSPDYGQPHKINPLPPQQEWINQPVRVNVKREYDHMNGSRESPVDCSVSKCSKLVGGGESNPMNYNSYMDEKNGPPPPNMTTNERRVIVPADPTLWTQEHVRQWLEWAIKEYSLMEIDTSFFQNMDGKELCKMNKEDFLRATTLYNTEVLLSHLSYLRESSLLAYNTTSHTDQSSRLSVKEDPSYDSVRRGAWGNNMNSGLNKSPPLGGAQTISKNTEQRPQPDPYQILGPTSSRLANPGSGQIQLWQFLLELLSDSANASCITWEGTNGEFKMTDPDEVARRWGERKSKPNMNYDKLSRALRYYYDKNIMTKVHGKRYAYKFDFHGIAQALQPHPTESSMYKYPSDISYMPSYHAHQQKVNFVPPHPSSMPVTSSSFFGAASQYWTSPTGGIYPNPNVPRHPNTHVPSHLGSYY
# How it was run: (§1)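 A tag-only sample was pooled with DNA-barcoded human transcription factors that had been expressed in yeast as GST fusions and captured on glutathione beads. The pools were incubated for 30 min at room temperature with 200 nmole of a random double-stranded 16-mer DNA library in Tris/NaCl/DTT/glycerol buffer, then washed, crosslinked with 0.1% formaldehyde, proximity-ligated (BsaI/T4 ligase, 1 h, 37 °C), PCR-amplified and sequenced on an Illumina NextSeq500. Binding signal is each hexamer's read frequency for a factor divided by its frequency for the tag-only sample.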
# ELK1 = molecular target: T2, ELK1 (Homo sapiens, UniProt P19419 1-428); conditions: protein: recombinant; tags: N-terminal GST; dsDNA, one strand shown
# T2 sequence: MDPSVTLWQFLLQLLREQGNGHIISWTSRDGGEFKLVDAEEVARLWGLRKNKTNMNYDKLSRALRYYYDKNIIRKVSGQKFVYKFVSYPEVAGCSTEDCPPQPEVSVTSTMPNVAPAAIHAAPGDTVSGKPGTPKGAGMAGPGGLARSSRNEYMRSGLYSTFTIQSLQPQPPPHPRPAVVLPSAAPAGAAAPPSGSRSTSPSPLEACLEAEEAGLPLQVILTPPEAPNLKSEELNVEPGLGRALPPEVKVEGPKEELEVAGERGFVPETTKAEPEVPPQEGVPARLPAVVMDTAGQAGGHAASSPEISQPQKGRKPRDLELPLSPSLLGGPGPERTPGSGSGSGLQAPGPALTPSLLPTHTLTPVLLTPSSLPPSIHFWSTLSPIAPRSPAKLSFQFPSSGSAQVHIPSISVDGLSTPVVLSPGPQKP
# How it was run: as §1
# GABPA = molecular target: T3, GABPA (Homo sapiens, UniProt Q06546 1-454); conditions: protein: recombinant; tags: N-terminal GST; dsDNA, one strand shown
# T3 sequence: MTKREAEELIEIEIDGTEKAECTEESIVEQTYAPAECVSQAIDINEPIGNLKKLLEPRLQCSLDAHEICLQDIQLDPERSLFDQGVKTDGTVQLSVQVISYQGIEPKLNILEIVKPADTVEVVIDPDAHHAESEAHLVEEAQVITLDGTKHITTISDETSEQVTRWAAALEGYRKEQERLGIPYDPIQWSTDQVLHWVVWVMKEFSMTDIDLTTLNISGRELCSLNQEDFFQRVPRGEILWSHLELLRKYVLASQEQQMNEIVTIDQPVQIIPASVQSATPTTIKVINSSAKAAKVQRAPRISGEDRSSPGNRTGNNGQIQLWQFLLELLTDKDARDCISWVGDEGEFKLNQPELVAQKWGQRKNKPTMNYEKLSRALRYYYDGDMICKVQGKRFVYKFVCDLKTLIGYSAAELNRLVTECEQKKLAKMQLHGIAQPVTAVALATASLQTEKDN
# How it was run: as §1
# ERG = molecular target: T4, ERG (Homo sapiens, UniProt P11308 1-479); conditions: protein: recombinant; tags: N-terminal GST; dsDNA, one strand shown
# T4 sequence: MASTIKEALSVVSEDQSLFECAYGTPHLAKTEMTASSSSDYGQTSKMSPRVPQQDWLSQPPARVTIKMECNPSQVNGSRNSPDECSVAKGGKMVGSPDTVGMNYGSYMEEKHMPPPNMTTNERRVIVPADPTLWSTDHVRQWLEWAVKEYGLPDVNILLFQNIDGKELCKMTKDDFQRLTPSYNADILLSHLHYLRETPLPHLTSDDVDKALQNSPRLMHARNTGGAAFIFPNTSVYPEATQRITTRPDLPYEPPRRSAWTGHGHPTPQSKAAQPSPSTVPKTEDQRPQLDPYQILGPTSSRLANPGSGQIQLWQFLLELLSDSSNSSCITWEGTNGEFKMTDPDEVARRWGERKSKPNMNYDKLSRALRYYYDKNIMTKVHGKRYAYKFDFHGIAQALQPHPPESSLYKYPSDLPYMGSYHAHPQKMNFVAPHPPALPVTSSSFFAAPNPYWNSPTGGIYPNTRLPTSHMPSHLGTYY
# How it was run: as §1
# ELF1 = ELF1 (Homo sapiens, UniProt P32519 1-619); conditions: protein: recombinant; tags: N-terminal GST; dsDNA, one strand shown
# Sequence of ELF1 (P32519 whole entry): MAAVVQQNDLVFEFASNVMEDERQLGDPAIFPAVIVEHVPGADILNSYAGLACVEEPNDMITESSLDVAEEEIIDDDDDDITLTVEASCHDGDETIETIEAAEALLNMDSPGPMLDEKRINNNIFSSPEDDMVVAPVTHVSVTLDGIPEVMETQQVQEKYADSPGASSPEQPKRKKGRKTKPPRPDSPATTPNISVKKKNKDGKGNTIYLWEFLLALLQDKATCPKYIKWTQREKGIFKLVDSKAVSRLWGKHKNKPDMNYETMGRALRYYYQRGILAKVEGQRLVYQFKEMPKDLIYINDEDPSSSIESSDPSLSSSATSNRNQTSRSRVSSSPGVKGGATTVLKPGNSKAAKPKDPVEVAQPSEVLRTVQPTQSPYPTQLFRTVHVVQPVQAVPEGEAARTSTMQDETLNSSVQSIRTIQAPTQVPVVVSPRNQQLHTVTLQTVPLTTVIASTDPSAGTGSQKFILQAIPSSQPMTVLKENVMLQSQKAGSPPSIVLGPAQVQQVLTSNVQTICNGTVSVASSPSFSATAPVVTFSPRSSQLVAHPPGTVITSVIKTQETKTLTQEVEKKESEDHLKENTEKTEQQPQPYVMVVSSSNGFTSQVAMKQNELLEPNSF
# How it was run: as §1
# EHF = molecular target: T5, EHF (Homo sapiens, UniProt Q9NZC4 1-300); conditions: protein: recombinant; tags: N-terminal GST; dsDNA, one strand shown
# T5 sequence: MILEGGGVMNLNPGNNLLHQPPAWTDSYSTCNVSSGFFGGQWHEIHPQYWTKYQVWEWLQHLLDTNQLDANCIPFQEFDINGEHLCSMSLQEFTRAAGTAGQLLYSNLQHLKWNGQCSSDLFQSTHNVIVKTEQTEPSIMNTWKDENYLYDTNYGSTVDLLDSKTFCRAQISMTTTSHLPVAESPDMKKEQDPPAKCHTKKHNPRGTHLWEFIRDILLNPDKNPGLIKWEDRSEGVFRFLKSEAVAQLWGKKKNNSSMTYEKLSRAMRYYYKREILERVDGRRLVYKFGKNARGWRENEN
# How it was run: as §1
# SPI1 = SPI1 (Homo sapiens, UniProt P17947 1-270); conditions: protein: recombinant; tags: N-terminal GST; dsDNA, one strand shown
# How it was run: as §1
# SPIB = SPIB (Homo sapiens, UniProt Q01892 1-262); conditions: protein: recombinant; tags: N-terminal GST; dsDNA, one strand shown
# Sequence of SPIB (Q01892 whole entry): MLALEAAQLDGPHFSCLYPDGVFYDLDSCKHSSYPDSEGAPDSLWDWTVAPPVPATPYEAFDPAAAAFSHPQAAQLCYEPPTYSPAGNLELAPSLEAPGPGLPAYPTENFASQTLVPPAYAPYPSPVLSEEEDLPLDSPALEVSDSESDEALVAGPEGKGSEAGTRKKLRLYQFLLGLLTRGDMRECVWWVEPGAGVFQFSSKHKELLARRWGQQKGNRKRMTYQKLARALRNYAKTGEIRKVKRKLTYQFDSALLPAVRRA
# How it was run: as §1
# ELK3 = molecular target: T6, ELK3 (Homo sapiens, UniProt P41970 1-407); conditions: protein: recombinant; tags: N-terminal GST; dsDNA, one strand shown
# T6 sequence: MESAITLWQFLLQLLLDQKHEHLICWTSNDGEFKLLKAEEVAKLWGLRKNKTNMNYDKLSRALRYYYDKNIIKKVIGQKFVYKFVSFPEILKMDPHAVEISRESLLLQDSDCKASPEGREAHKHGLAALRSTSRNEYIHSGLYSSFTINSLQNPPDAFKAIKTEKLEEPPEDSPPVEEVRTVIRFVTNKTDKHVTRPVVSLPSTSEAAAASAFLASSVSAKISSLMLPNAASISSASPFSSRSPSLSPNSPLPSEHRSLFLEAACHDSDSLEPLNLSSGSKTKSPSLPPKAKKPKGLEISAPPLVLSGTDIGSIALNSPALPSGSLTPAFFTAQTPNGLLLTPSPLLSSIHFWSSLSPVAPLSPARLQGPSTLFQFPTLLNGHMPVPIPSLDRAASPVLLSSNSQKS
# How it was run: as §1
# FEV = molecular target: T7, FEV (Homo sapiens, UniProt Q99581 1-238); conditions: protein: recombinant; tags: N-terminal GST; dsDNA, one strand shown
# T7 sequence: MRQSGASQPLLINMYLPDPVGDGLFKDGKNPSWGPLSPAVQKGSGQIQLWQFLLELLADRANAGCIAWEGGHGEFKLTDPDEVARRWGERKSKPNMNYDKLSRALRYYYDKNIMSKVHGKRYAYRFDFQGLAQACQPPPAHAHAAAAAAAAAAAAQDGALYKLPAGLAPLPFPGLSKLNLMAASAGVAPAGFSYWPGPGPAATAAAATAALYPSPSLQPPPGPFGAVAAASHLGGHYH
# How it was run: as §1
# ETV5 = ETV5 (Homo sapiens, UniProt P41161 1-510); conditions: protein: recombinant; tags: N-terminal GST; dsDNA, one strand shown
# Sequence of ETV5 (P41161 whole entry): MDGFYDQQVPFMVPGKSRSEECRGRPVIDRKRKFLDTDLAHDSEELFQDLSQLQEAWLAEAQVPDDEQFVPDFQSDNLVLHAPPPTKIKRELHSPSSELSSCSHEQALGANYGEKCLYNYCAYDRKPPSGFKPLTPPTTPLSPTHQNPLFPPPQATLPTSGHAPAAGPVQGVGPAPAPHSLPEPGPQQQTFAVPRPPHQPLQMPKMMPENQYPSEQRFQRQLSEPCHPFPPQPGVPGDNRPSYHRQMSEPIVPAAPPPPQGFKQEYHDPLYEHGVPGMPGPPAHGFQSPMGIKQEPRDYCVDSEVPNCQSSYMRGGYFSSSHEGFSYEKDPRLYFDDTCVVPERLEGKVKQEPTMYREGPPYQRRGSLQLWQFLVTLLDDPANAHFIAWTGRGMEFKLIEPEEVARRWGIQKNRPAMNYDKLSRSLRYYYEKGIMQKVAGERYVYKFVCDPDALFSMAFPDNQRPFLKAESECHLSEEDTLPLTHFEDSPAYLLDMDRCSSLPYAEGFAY
# How it was run: as §1
# HSF1 = HSF1 (Homo sapiens, UniProt Q00613 1-529); conditions: protein: recombinant; tags: N-terminal GST; chain copies: 3; dsDNA, one strand shown
# Sequence of HSF1 (Q00613 whole entry): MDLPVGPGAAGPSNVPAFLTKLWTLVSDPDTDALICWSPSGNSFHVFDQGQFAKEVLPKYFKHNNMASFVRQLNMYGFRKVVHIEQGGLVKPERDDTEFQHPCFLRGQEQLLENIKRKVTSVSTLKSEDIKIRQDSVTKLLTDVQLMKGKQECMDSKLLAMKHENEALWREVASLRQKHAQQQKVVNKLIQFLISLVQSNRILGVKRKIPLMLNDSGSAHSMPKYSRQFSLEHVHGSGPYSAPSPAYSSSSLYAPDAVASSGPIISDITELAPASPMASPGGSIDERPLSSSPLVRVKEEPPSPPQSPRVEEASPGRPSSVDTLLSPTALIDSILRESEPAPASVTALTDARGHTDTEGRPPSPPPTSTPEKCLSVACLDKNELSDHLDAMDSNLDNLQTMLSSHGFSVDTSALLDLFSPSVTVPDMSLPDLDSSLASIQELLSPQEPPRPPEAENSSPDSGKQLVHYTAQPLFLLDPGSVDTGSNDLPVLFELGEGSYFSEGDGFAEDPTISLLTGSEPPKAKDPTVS
# How it was run: as §1
# SPIC = molecular target: T8, SPIC (Homo sapiens, UniProt Q8N5J4 1-248); conditions: protein: recombinant; tags: N-terminal GST; dsDNA, one strand shown
# T8 sequence: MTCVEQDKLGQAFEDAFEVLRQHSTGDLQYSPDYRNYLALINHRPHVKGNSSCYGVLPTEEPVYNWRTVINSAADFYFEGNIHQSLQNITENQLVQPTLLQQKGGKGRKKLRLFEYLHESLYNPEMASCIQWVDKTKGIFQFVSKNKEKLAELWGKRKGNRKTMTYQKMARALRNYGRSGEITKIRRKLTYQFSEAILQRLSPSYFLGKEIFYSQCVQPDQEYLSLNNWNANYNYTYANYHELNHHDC
# How it was run: as §1
# ELF4 = ELF4 (Homo sapiens, UniProt Q99607 1-663); conditions: protein: recombinant; tags: N-terminal GST; dsDNA, one strand shown
# Sequence of ELF4 (Q99607 whole entry): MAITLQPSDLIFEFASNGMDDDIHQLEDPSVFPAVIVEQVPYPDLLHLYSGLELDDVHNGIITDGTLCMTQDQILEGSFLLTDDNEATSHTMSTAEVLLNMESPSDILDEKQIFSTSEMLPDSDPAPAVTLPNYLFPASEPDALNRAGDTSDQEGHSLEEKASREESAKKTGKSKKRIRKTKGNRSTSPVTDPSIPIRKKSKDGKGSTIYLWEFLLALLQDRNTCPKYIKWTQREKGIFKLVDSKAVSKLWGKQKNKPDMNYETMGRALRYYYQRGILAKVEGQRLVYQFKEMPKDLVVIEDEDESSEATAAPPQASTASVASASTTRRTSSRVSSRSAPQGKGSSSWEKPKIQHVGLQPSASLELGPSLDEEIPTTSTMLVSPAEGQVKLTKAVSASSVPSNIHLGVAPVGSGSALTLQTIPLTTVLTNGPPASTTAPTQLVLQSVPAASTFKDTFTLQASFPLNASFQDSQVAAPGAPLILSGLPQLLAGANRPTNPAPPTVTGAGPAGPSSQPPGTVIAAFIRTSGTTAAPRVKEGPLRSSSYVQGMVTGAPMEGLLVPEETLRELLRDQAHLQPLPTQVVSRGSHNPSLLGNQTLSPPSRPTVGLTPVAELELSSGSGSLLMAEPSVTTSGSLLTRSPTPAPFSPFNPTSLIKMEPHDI
# How it was run: as §1
# ELK4 = molecular target: T9, ELK4 (Homo sapiens, UniProt P28324-2 1-405); conditions: protein: recombinant; tags: N-terminal GST; dsDNA, one strand shown
# T9 sequence: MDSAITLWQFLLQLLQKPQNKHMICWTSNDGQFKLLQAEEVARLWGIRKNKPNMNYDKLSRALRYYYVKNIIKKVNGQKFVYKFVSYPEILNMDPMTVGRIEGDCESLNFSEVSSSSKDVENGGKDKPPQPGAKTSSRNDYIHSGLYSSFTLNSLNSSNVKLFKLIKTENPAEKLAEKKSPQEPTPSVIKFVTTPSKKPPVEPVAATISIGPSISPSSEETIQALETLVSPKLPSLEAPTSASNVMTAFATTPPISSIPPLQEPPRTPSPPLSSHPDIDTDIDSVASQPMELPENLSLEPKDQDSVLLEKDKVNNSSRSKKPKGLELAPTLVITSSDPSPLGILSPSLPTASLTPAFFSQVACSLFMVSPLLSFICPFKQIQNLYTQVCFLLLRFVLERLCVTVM
# How it was run: as §1
# ETV2 = molecular target: T10, ETV2 (Homo sapiens, UniProt O00321 1-342); conditions: protein: recombinant; tags: N-terminal GST; dsDNA, one strand shown
# T10 sequence: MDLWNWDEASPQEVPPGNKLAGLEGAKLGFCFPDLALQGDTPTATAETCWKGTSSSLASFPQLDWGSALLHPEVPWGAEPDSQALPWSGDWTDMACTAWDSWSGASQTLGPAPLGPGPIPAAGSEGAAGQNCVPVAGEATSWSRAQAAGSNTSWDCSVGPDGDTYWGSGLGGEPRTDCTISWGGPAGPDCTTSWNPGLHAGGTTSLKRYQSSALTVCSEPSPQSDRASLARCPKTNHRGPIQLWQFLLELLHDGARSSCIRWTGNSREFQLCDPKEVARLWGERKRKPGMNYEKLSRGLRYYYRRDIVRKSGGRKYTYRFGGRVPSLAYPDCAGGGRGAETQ
# How it was run: as §1
# ELF3 = molecular target: T11, ELF3 (Homo sapiens, UniProt P78545 1-371); conditions: protein: recombinant; tags: N-terminal GST; dsDNA, one strand shown
# T11 sequence: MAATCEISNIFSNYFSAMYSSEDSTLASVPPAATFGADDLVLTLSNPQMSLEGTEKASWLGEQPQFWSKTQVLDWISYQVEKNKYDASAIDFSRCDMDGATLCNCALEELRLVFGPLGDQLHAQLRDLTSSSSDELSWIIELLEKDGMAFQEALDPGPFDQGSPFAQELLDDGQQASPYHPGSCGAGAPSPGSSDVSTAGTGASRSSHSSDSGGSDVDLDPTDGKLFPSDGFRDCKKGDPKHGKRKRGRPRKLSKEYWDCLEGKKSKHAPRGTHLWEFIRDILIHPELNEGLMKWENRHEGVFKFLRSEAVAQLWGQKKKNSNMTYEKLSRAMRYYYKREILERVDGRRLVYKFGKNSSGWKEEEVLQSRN
# How it was run: as §1
# CRX = CRX (Homo sapiens, UniProt O43186 1-299); conditions: protein: recombinant; tags: N-terminal GST; dsDNA, one strand shown
# Sequence of CRX (O43186 whole entry): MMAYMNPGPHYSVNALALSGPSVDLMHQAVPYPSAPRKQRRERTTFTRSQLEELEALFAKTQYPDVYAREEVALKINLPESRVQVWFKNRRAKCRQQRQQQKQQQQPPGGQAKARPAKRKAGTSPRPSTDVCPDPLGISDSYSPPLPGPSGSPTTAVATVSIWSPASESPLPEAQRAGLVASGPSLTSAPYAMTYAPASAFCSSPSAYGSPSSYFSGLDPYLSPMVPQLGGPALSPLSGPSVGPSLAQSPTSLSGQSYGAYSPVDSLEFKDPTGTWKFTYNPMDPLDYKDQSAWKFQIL
# How it was run: as §1
# ETV1 = ETV1 (Homo sapiens, UniProt P50549 1-477); conditions: protein: recombinant; tags: N-terminal GST; dsDNA, one strand shown
# Sequence of ETV1 (P50549 whole entry): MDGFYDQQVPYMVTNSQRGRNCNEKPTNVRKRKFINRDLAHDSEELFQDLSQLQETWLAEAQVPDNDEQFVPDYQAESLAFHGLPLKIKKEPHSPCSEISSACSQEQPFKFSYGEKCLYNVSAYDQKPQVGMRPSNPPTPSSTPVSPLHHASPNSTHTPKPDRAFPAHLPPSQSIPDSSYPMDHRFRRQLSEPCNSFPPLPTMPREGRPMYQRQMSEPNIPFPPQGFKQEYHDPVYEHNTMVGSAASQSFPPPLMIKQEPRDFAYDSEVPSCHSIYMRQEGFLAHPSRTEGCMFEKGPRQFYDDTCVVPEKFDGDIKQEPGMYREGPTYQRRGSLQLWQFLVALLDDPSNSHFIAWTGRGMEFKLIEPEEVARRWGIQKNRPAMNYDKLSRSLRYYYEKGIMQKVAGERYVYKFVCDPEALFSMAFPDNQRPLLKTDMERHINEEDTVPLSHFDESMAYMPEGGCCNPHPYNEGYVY
# How it was run: as §1
sequence,measurement,setting,value
TATGCA,binding signal,FLI1,"1.24 fold enrichment (6-mer frequency, TF over GST control)"
same,binding signal,ELK1,"1.24 fold enrichment (6-mer frequency, TF over GST control)"
same,binding signal,GABPA,"1.24 fold enrichment (6-mer frequency, TF over GST control)"
same,binding signal,ERG,"1.26 fold enrichment (6-mer frequency, TF over GST control)"
same,binding signal,ELF1,"1.18 fold enrichment (6-mer frequency, TF over GST control)"
same,binding signal,EHF,"1.12 fold enrichment (6-mer frequency, TF over GST control)"
same,binding signal,SPI1,"1.34 fold enrichment (6-mer frequency, TF over GST control)"
same,binding signal,SPIB,"1.25 fold enrichment (6-mer frequency, TF over GST control)"
same,binding signal,ELK3,"1.15 fold enrichment (6-mer frequency, TF over GST control)"
same,binding signal,FEV,"1.26 fold enrichment (6-mer frequency, TF over GST control)"
same,binding signal,ETV5,"1.18 fold enrichment (6-mer frequency, TF over GST control)"
same,binding signal,HSF1,"1.1 fold enrichment (6-mer frequency, TF over GST control)"
same,binding signal,SPIC,"1.24 fold enrichment (6-mer frequency, TF over GST control)"
same,binding signal,ELF4,"1.27 fold enrichment (6-mer frequency, TF over GST control)"
same,binding signal,ELK4,"1.37 fold enrichment (6-mer frequency, TF over GST control)"
same,binding signal,ETV2,"1.37 fold enrichment (6-mer frequency, TF over GST control)"
same,binding signal,ELF3,"1.25 fold enrichment (6-mer frequency, TF over GST control)"
same,binding signal,CRX,"1.22 fold enrichment (6-mer frequency, TF over GST control)"
same,binding signal,ETV1,"1.19 fold enrichment (6-mer frequency, TF over GST control)"
